Article PMC4336329 (PLoS ONE, 2015)
Out of some 310,000 compounds screened, about 14,000 (4.5%) showed an effect of 50% or more. The effect is printed as a negative number. This is one part of a sample in which strong results are shown more often than they occur.

What follows are compounds tested against human ether-à-go-go-related gene (hERG) potassium channel (human, UniProt Q12809) (assay: primary screen, population patch clamp on CHO cells stably expressing hERG; higher = less effect of the substance).
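Note: peak tail current of the secondary pulse compared with the same well before compound.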

human ether-à-go-go-related gene (hERG) potassium channel, sequence (Q12809 whole entry, looked up): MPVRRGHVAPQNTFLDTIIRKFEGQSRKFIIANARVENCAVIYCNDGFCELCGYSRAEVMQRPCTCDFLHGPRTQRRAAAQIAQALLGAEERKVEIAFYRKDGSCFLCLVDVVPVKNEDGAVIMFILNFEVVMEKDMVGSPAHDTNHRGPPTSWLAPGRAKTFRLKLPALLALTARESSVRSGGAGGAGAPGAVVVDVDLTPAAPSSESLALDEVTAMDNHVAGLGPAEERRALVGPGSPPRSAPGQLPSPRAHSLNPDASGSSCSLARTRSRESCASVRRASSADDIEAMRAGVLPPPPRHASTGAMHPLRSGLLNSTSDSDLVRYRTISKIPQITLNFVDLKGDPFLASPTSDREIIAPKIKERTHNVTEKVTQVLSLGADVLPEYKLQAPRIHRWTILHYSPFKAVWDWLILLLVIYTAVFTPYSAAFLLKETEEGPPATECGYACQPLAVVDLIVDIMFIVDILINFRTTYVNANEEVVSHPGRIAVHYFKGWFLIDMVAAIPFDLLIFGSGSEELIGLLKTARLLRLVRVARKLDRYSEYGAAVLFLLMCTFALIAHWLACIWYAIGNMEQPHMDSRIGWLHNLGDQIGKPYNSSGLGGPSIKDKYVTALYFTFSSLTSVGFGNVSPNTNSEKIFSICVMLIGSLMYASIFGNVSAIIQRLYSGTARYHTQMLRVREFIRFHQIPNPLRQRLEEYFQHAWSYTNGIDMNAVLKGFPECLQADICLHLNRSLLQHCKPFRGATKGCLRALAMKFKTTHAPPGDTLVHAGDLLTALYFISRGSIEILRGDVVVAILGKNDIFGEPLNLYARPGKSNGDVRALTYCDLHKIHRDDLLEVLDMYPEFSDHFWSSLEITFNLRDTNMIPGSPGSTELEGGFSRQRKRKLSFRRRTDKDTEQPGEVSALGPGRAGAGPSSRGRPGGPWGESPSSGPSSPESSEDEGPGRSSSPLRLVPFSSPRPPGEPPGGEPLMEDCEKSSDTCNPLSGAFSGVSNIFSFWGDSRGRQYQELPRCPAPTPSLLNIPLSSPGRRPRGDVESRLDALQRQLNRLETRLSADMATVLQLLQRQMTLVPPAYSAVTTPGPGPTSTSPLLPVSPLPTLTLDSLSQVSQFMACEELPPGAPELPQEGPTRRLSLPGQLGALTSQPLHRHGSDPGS

| Compound | hERG current change (%, negative = inhibition) at 10uM [%] |
| --- | --- |
| CN(CCNC(=O)c1cc2c(-c3ccccc3F)nn(C)c2s1)C1CCCCC1 | -50.8 |
| CCOC(=O)CNS(=O)(=O)c1cc(-c2nn(C)c(=O)c3ccccc23)ccc1C | -52.8 |
| C=CCn1c(COc2ccc(F)cc2)nnc1SCC(=O)N1CC(=O)Nc2ccccc21 | -33 |
| COc1ccccc1N(CC(=O)NC1CCCCC1)C(=O)CCC(=O)Nc1nccs1 | -2.17 |
| COC(=O)c1[nH]c2ccc(C)cc2c1NC(=O)CN1CCN(C(=O)c2ccccc2)CC1.Cl | -52.1 |
| CCCCOc1ccc(C(O)(CCC)CCN2CCOCC2)cc1 (stereo not drawn) | -51.2 |
| Cc1cccc(N(CC(O)CON=C2c3ccccc3-c3ccccc32)S(C)(=O)=O)c1 (stereo not drawn) | 15.1 |
| COCOc1ccc(-c2oc3c(C/C=C(\C)CCC=C(C)C)ccc(O)c3c(=O)c2OCOC)c(OCOC)c1 | -9.2 |
| CC(=O)c1cccc(N(CC(=O)Nc2cc(C)cc(C)c2)S(C)(=O)=O)c1 | 13.3 |
| CC(C)C[C@H]1CN=C(Nc2ccccc2)N1CC1CCCCC1 | -45.7 |
| C=CC(C)(C)O[C@@H]1O[C@H](CO)[C@@H](O)[C@H](O)[C@H]1O | 40.6 |
| CC(=O)c1ccc(NC(=O)C2CCCN2S(=O)(=O)c2cccc3cccnc23)cc1 (stereo not drawn) | 7.11 |
| CCn1cc(CN2CCC(n3nccc3NC(=O)c3ccccc3C)CC2)cn1 | -58.2 |
| CCOC(=O)c1c(N)sc(C(O)(C(F)(F)F)C(F)(F)F)c1-c1ccc(Cl)cc1 | -4.79 |
| COc1ccc(Cc2nnc(NC(=O)Nc3ccc(C)cc3)s2)cc1OC | 10.2 |
| Cc1csc(SCC(=O)NC23CC4CC(CC(C4)C2)C3)n1 | -20.5 |
| CS(=O)(=O)c1ccc2nc(NC(=O)c3ccc(Cn4cc(Br)cn4)o3)sc2c1 | -27.1 |
| COc1ccc(OCCCN2CCc3ccccc3C2)cc1.Cl | -47.5 |
| CCc1nc(SCC(=O)Nc2cccc3ccccc23)[nH]c(=O)c1C | 8.16 |
| Cc1ccc(C(=O)c2coc3ccc(OCC(=O)O)cc23)cc1 | 2.16 |
| CCN(CC)C(=O)Oc1nnc(SC(C)C)n1-c1ccc(Cl)c(Cl)c1 | -7.2 |
| COc1ccc(S(=O)(=O)N2CCOCC2)cc1NC(=O)c1ccc2c(c1)OCO2 | 12.6 |
| COc1cnc(-c2ccccn2)nc1Oc1ccc(C(C)(C)C)cc1 | -2.72 |
| CCOC(=O)C1CCCN(c2c(N3CCC(N4CCCCC4)CC3)c(=O)c2=O)C1 (stereo not drawn) | -0.665 |
| O=C(NCCO)N1c2ccccc2Sc2ccccc21 | 5.99 |
| C=CCNC(=O)N1CCc2[nH]c3ccc(F)cc3c2C1 | 6.56 |
| O=C(CCCC1=NS(=O)(=O)c2ccccc2N1)N1CCN(c2ccc([N+](=O)[O-])cc2)CC1 | -1.34 |

| Compound | hERG current change (%, negative = inhibition) at 10uM [%] |
| --- | --- |
| Cc1c(C(=O)NCC2CCCO2)oc2ccc3c(c12)C(=O)CC(C)(C)O3 (stereo not drawn) | 2.71 |
| Cc1cnc(C(=O)Oc2ccc(-c3ccccc3)cc2)cn1 | 16.8 |
| CN(CC(=O)NCCCc1ccccc1)S(=O)(=O)c1ccc(Br)cc1 | -7.88 |
| COc1ccc(-c2nnc(NC(=O)c3ccc(S(=O)(=O)N(C)CC4CCCO4)cc3)o2)c(OC)c1 (stereo not drawn) | 10.3 |
| COC(=O)c1cc2nc(-c3ccccc3)cc(C(F)(F)F)n2n1 | 19.7 |
| CC(C)N(CCNC(=O)C1CCCN(c2ncnc3c2nc2n3CCCCC2)C1)Cc1ccccc1 (stereo not drawn) | -37.3 |
| Cc1ccnc(SCc2cc(=O)c(OC(=O)c3ccc(S(=O)(=O)N(C)C)cc3)co2)n1 | -36.4 |
| Cc1ccc(S(=O)(=O)N2CCN(C(=O)CN3C(=O)NC4(CCCCC4)C3=O)CC2)c(C)c1 | 1.52 |
| Cn1c(Nc2ccc(F)cc2)nc2ccccc21 | -51.7 |
| Cc1nc2ccccc2c(=O)n1CCN1CCOCC1 | 4.18 |
| CCOc1ccc(Cl)cc1CNCCCSc1ncccn1 | -37.3 |
| Cc1cccc(OCC(=O)Nc2ccc3c(C)cc(=O)oc3c2)c1 | 1.59 |
| COc1cccc(C(=O)NC2CC3CCCC(C2)N3S(=O)(=O)c2ccccc2)c1 (stereo not drawn) | -75.8 |
| COc1cccc(C(=O)NCCS(=O)(=O)NCc2ccc(Cl)cc2)c1 | -36.5 |
| COc1ccc(OC)c(CNc2ccc3c(c2)nc(C)n3C)c1 | -68.4 |
| Cc1cc(C)nc(OC(C(=O)O)C(OCc2ccccc2)(c2ccccc2)c2ccccc2)n1 (stereo not drawn) | 21.7 |
| CCc1nc(N2CCCCC2)c2oc3ccccc3c2n1.Cl | 6.57 |
| COc1ccc(N2CCN(C(CNC(=O)C(C)(C)C)c3cccnc3)CC2)cc1 (stereo not drawn) | -36.7 |
| COc1ccc([N+](=O)[O-])cc1NC(=O)C(C)Sc1nc(C)c(C)c(C)n1 (stereo not drawn) | -44.4 |
| Cl.Fc1ccc(Cn2nnnc2C(c2ccc(Cl)cc2)N2CCSCC2)cc1 (stereo not drawn) | -1.72 |
| Cc1cccc(OCCCCc2c(C)n[nH]c2C)c1C | 9.64 |
| CC(C)CN(C(=O)c1ccc(N2CCCC2=O)cc1)c1c(N)n(Cc2ccccc2)c(=O)[nH]c1=O | 19.6 |
| CN1CCN(c2c(/C=N/O)c3ccccc3n2C)CC1 | -51.5 |
| Cc1ccc(C(=O)N2CCN=C2SCc2ccc([N+](=O)[O-])cc2)cc1C | 2.84 |
| COc1ccc(S(=O)(=O)N(CCCN2CCCC2=O)Cc2cc3c(C)ccc(C)c3[nH]c2=O)cc1 | -36.1 |
| Cc1oc(-c2ccc(Cl)cc2)nc1CN1CCCC(C(=O)NCCCN2CCCC2=O)C1 (stereo not drawn) | -30.8 |
| CSc1ncccc1C(=O)OCC(=O)N1CC(=O)Nc2ccccc21 | 8.21 |
